Where a name gives a salt, the structure may show the parent alone. ± gives the standard deviation of the averaged measurements.

This experiment has as its system Toxoplasma gondii RH (in HFF). The experiment in a line: parasite growth relative to the screen mean (all compounds = 100%); higher = less inhibition of parasite growth. Conditions: 5 µM; 72 h; oxygen 21 %. The procedure, abridged:
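Each value is parasite growth expressed against the screen mean, averaged over two screens, where the mean of all compounds = 100%. The screen used 5 µM final compound on confluent human foreskin fibroblasts infected with RH β-Gal–GFP Toxoplasma (MOI 1:5) within 2 h and grown 72 h at 21% O2. Parasite number was measured by a CPRG β-Gal assay against in-plate standard curves.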
With `COc1cc(N)c(Cl)cc1C(=O)NC1CCN(CCCOc2ccc(F)cc2)CC1OC` (stereo not drawn) [Cisapride], the parasite growth came out at 20.8 ± 7.1%.

Take `CCOC(=O)c1ccc(OC(=O)CCCCCNC(=N)N)cc1` [Gabexate mesylate]: the parasite growth is 144 ± 6.4%.

Take `Nc1c(Br)cc(Br)cc1CN[C@H]1CC[C@H](O)CC1` [Ambroxol hydrochloride]: the parasite growth is 136 ± 3.2%.

On to `COC(=O)c1sccc1S(=O)(=O)Nc1ccc(Nc2ccccc2)cc1OC`, for which the parasite growth came to 64 ± 25%.

The molecule `O=C1CCc2cc(OCCCCc3nnnn3C3CCCCC3)ccc2N1` [Cilostazol] displayed a parasite growth of 74.6 ± 3.3%.

`COC(=O)[C@H]1[C@H]2C[C@H]3c4[nH]c5ccccc5c4CCN3C[C@H]2CC[C@@H]1O` [Rauwolscine hydrochloride]: the parasite growth was determined as 167 ± 41%.

`COCCCC/C(=N\OCCN)c1ccc(C(F)(F)F)cc1` [Fluvoxamine maleate] gave a parasite growth of 49.7 ± 11%.

As to `NCCCCCCCCCCNS(=O)(=O)c1cccc2c(Cl)cccc12` [A-7 hydrochloride], the parasite growth was found to be 142 ± 17%.

The record behind these values is the supplement of paper PMC4894684.
